The source of these data is PubChem BioAssay AID488841 (Sanford-Burnham Center for Chemical Genomics, 2010).

SMILES strings stand for the structures. The whole screen tested about 1,400 compounds, of which about 380 (27%) were called active. The list shows a part of the results. Values without a mark were called inactive.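 The calls were made as follows: active = mean inhibition above 50% across duplicate retests at 10 µM; inactive = the rest.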

This experiment is described as follows: inhibition of NALP1/ASC/caspase-1 reporter signal in yeast, confirmation, NALP1 inhibitor project, S. cerevisiae, luminescence, single concentration (AID 488841).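 Also: plate controls were DMSO in galactose medium for no effect and cells in plain SD medium for full effect.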 The note with it: S. cerevisiae NALP1/ASC/Caspase-1 reporter, beta-gal luminescence; at 10 µM; stronger effect = higher value.
One may read the inhibition as the change of the read-out against control, counted positive when it falls. Turning to `Cc1cc(C)cc(N2C(=O)CC(Sc3ncn[nH]3)C2=O)c1` (stereo not drawn), the inhibition was 62.3% (active).

Consider `Cc1ccccc1-c1ccc(C(=O)Nc2cccc(F)c2)o1`, for which the inhibition is 52.9% (active).

Consider `O=C(c1ccco1)N1CCN(Cc2cn[nH]c2-c2cccc3ccccc23)CC1`, for which the inhibition is 25.2%.

For the compound `O=C(CN1CCN(c2cccc(Cl)c2)CC1)Nc1ccc(S(=O)(=O)N2CCOCC2)cc1`, the inhibition is 35.4%.

In the case of `CCOc1ccc(CNC(=O)c2cc3oc4ccccc4c3n2C)cc1`, the inhibition is 7.2%.

Regarding `COc1ccc(Cc2nnc(SC)[nH]c2=O)cc1`, the inhibition was 22.6%.

On to `Cc1csc(NC(=O)CCc2ccc(S(=O)(=O)N3CCOCC3)cc2)n1`, for which the inhibition is 30.4%.

On to `CCOc1ccc(C(=O)Nc2ccc(-c3nc4ccccc4[nH]3)cc2)cc1[N+](=O)[O-]`, for which the inhibition was 26.6%.

As for `Cc1cccc(C)c1NC(=O)CSc1nc2ccccc2c(=O)[nH]1`, the inhibition was 31.1%.

Consider `CC1=C(C(=O)Nc2ccc(Cl)cc2)C(c2ccco2)NC(=O)N1` (stereo not drawn), for which the inhibition was 23.4%.

In the case of `COc1ccc(CNc2nc(C)c([N+](=O)[O-])c(C)c2C#N)cc1`, the inhibition was 29.2%.

Take `Cc1ccc(-n2nnnc2C(Cl)c2nnnn2-c2ccc(C)cc2)cc1`: the inhibition is 71.5% (active).

On to `CCOC(=O)c1cnc2ccccc2c1Nc1cc(C(=O)O)ccc1C`, for which the inhibition is 26.6%.

On to `COc1ccccc1OCC(=O)NCCSCc1ccc(Cl)cc1`, for which the inhibition is 56.6% (active).

For the compound `O=C(Nc1cccc(F)c1)c1ccc(CSc2ccccc2)o1`, the inhibition was 37.8%.

Regarding `COc1ccc(C(=O)O/N=C(\N)Cc2ccc(Cl)cc2Cl)cc1OC`, the inhibition is 40.5%.

Regarding `O=C(NCc1cccnc1)C1CCN(S(=O)(=O)c2cccnc2)CC1`, the inhibition is 33.3%.

Take `C/C(=N/Nc1ccc([N+](=O)[O-])cc1)c1ccc(C)cc1C`: the inhibition was 49%.

Regarding `CCCNC(=O)c1nnsc1S(=O)(=O)c1ccc(Cl)cc1`, the inhibition was 95% (active).

Turning to `O=C1c2ccsc2SCCN1Cc1c(Cl)cccc1Cl`, the inhibition was 53.7% (active).

`COCCN(CCOC)c1ncnc2c1cnn2-c1ccc(Cl)cc1`: the inhibition was 56.8% (active).

Take `CC(=O)c1c(C)oc2c1C(=O)c1ccccc1C2=O`: the inhibition was 35.8%.

With `Cc1cccc(N/C=C/C(=C(C#N)C#N)N(C)C)c1`, the inhibition was 30.9%.

As to `Cc1cccc(Cn2c(C(C)(C)C)cc3cccnc32)c1`, the inhibition was 26%.

Regarding `O=C(O)c1ccccc1SC1CC(=O)N(c2ccccc2)C1=O` (stereo not drawn), the inhibition is 37.8%.

`Cc1cccnc1NC(=O)c1ccccc1NC(=O)C(C)(C)C`: the inhibition was 36.7%.

For the compound `O=c1ncn(-c2cccc(F)c2)c2ncccc12`, the inhibition was 37.1%.

Regarding `CCn1cc(C(=O)O)c(=O)c2cc(F)c(N3CCNCC3)cc21`, the inhibition is 27.4%.

Regarding `C=C(C)COc1ccc2c(CC)cc(=O)oc2c1C`, the inhibition is 63.1% (active).

Take `CCCCN(CC)S(=O)(=O)c1ccccc1`: the inhibition is -8.3%.

For the compound `O=C(COc1ccccc1Cl)NCCC1=CCCCC1`, the inhibition is 38.7%.

As for `N=c1n(CC(=O)c2ccc([N+](=O)[O-])cc2)c2ccccc2n1Cc1ccccc1Cl`, the inhibition was 25.6%.

On to `COCCCNCCOc1ccc(C(C)(C)c2ccccc2)cc1`, for which the inhibition was 57.4% (active).

Take `C=C(C)C(=O)Nc1nnc(-c2cccs2)s1`: the inhibition is 55.5% (active).

Turning to `CC1CCN(c2nc(NCc3ccco3)nc(N)c2[N+](=O)[O-])CC1`, the inhibition is 67.3% (active).

As for `O=C(Oc1cccc2cccnc12)c1ccc(N2C(=O)C3C4CCC(C4)C3C2=O)cc1` (stereo not drawn), the inhibition is 31%.

With `CCN(CC)S(=O)(=O)c1ccc2oc(C(=O)NC3CCCc4ccccc43)c(C)c2c1` (stereo not drawn), the inhibition was 4.35%.

In the case of `CC1(C)CC(=O)c2cc(C(=O)O)c(=O)n(-c3ccccc3)c2C1`, the inhibition was 32%.

In the case of `CCOC(=O)N/N=C/c1ccc(N(CC)CC)cc1O`, the inhibition is 52.4% (active).

With `CCN(C(=O)COC(=O)c1cccnc1Nc1cccc(C(F)(F)F)c1)C1CCS(=O)(=O)C1` (stereo not drawn), the inhibition is 45.4%.

For the compound `Cn1c(=O)n(CCCOc2ccc(Cl)cc2)c2ccccc21`, the inhibition is 45.5%.

On to `Cc1cc(C)cc(OCc2nnc(SCC(=O)OC(C)C)o2)c1`, for which the inhibition was 47%.

In the case of `COc1ccc(S(=O)(=O)N2CCOC2CNC(=O)C(=O)NCCCN2CCOCC2)cc1C` (stereo not drawn), the inhibition is 36.4%.

With `O=C(NC1CCCCC1)c1noc2c1CCCCC2`, the inhibition is 70.2% (active).

In the case of `Cc1ccc(NC(=O)N2CCc3ccccc3C2)cc1`, the inhibition was 64.8% (active).

For `COc1ccc(S(=O)(=O)N(CC(=O)N2CCOCC2)Cc2ccccc2)cc1C`, the inhibition was 22.4%.

As to `O=c1[nH][nH]c(-c2ccccc2O)c1C(C[N+](=O)[O-])c1ccc(Cl)cc1Cl` (stereo not drawn), the inhibition is 37.8%.

For `CN(c1ccccc1)c1ccc(/C=C/[N+](=O)[O-])cc1`, the inhibition is 95% (active).

For `Cc1cc(N2CCOCC2)ccc1/C=C\[N+](=O)[O-]`, the inhibition was 41.6%.

Consider `CCOc1ccc(N2C(=O)CC(N)C2=O)cc1` (stereo not drawn), for which the inhibition was 64.3% (active).

Regarding `O=C1Cc2ccccc2C(=O)N1OCc1ccc(Cl)cc1Cl`, the inhibition is 26.8%.

On to `COc1ccc(-c2cn3cccnc3n2)cc1Br`, for which the inhibition is 78.5% (active).

Consider `COC(=O)c1ccc(NC(=O)C(=O)N2CCCC2)cc1`, for which the inhibition was 45.1%.

With `CCCC(=O)c1ccc(-c2ccccc2)cc1`, the inhibition was 52.4% (active).

Consider `Cc1cc(C=C2C(=O)c3ccccc3C2=O)c(C)n1C`, for which the inhibition is 39%.

Take `O=[N+]([O-])c1ccc2cn(-c3ccccc3)nc2c1`: the inhibition was 40.4%.

Consider `Cc1ccc(S(=O)(=O)N[C@@H](Cc2ccccc2)C(=O)CCl)cc1`, for which the inhibition is -1.6%.

Regarding `O=c1sc(Nc2ccccc2)nc2ccsc12`, the inhibition was 78.8% (active).

Consider `CC1CCN(Cc2ccc(-c3nn[nH]n3)cc2)CC1`, for which the inhibition was 21.2%.

Turning to `CC(C)CC(=O)N1CCN(c2ccc([N+](=O)[O-])cc2Cl)CC1`, the inhibition was 37.5%.

On to `CCc1cccc(OCCN2CCCC2)c1`, for which the inhibition is 29.9%.

For the compound `CC(C)NCCOCCOc1ccc(Cl)cc1Br`, the inhibition was 35.1%.

`COC(=O)c1ccc(NC(=O)CN2C(=O)CNC2=O)cc1`: the inhibition is 32.5%.

For the compound `O=C1CN(c2nnnn2-c2ccccc2)CCN1`, the inhibition was 35%.

As for `CN(C)CCN(C(=O)/C=C/c1cccs1)c1nc2ccc(F)cc2s1`, the inhibition was 72.1% (active).

As to `CSc1sc(C(=O)N2CCc3ccccc32)cc1S(=O)(=O)C(C)C`, the inhibition is 20.9%.

Consider `C=CCNC(=O)/C(C#N)=C/c1c(C)nn(-c2ccccc2)c1Cl`, for which the inhibition is 60.3% (active).

Take `CCOP(=O)(C1=C(O)C(=O)C(C(C)(C)C)=CC1=O)c1ccccc1` (stereo not drawn): the inhibition is 24.9%.

Consider `CN(C)Cc1ccccc1Sc1ccccc1Br`, for which the inhibition is 28.9%.

Take `Cc1n[nH]c(C)c1S(=O)(=O)N1CCN(C2CCCCC2)CC1`: the inhibition was 16.5%.

Turning to `CC(C)OC(=O)COc1ccc(-c2ccccc2)cc1`, the inhibition was 25.2%.

As for `CCOC(=O)c1nc(C)sc1-c1ccnn1S(=O)(=O)c1ccc(C)cc1`, the inhibition was 29.4%.

As for `O=C(COC(=O)Cc1c(F)cccc1Cl)NCCC1=CCCCC1`, the inhibition is 37.5%.

With `Cc1sc(NC(=O)c2cc3ccccc3oc2=O)c(C(=O)OC(C)C)c1-c1ccccc1`, the inhibition was 28.5%.

As to `COc1ccccc1C(=O)Nc1ccc(OCc2nnc3c4ccccc4c(C)nn23)cc1`, the inhibition is 36.5%.

On to `CCc1cccc2c(C(=O)COC(=O)c3ccc([N+](=O)[O-])s3)c[nH]c12`, for which the inhibition was 91.5% (active).

Turning to `Cn1c(/C(C#N)=C/C2CC=CCC2)nc2ccccc21` (stereo not drawn), the inhibition is 37%.

For `O=C(CCl)Nc1cc(-c2ccccc2)nn1-c1ccccc1`, the inhibition was 68.9% (active).

In the case of `Oc1oc(-c2ccccc2)nc1C=Nc1cccc2ccccc12`, the inhibition is 40.1%.

As to `CC(C)CC(=O)c1c[nH]c(C(=O)NCc2cccs2)c1`, the inhibition was 22.6%.

With `CC[N+]1(CC)CC2=Cc3c(ccc4ccccc34)CC2C1` (stereo not drawn), the inhibition was 14.5%.

As for `Cc1sc2nc(SCC(=O)NCc3ccco3)n(Cc3ccccc3)c(=O)c2c1C`, the inhibition was 24.6%.

Take `CCn1ncc([N+](=O)[O-])c1C(=O)Nc1ccc(C(=O)N2CCCCC2)cc1`: the inhibition was 32.5%.

Turning to `CCCCNCCOCCOc1ccc(Cl)cc1Br`, the inhibition was 48%.

As for `CCOC(=O)C(=O)C1=C(N2CCOCC2)/C(=C\c2ccc(F)cc2)CC1`, the inhibition is 33.4%.

On to `CNC(=O)c1ccsc1NC(=O)c1sc2ccccc2c1Cl`, for which the inhibition is 33.5%.

For the compound `CCOc1cc(CNCc2ccncc2)cc(Br)c1OCc1ccc(F)cc1`, the inhibition was 69.7% (active).

Regarding `CS/C(=N\S(=O)(=O)c1cccs1)Nc1ccc(Br)cc1F`, the inhibition was 52% (active).

As for `COc1ccc(OCC(=O)NC(=S)N2CCCc3ccccc32)cc1`, the inhibition was 28.5%.

Turning to `CC1CN(C(=O)Nc2ccc3c(c2)OCO3)CC(C)O1` (stereo not drawn), the inhibition was 30.4%.

For the compound `Fc1ccc(N2CCN(Cc3cnc(Oc4ccc(Br)cc4)s3)CC2)cc1`, the inhibition is 25.8%.

On to `CSc1ccc2c(c1)N(CCC1CCCCN1C)c1ccccc1S2` (stereo not drawn), for which the inhibition was 71.1% (active).

With `Cc1ccc(/C=C/C(=O)NCc2ccc3c(c2)OCO3)o1`, the inhibition was 36%.

Regarding `CCCOc1ccc(C(=O)NC(C)C(=O)O)cc1` (stereo not drawn), the inhibition is 29.1%.

On to `CCCN(Cc1nc(-c2ccc(Cl)cc2)no1)CC1CCCO1` (stereo not drawn), for which the inhibition is 53.1% (active).

Regarding `O=C(O)c1ccc(S(=O)(=O)/N=C2\C=C(Nc3ccccc3F)C(=O)c3ccccc32)cc1`, the inhibition was 98.8% (active).

`O=c1c(F)cn(C2CCCO2)c(=O)n1Cc1c(F)cccc1Cl` (stereo not drawn): the inhibition is 26.9%.

Consider `O=C(COC(=O)C1(c2ccccc2F)CCCC1)N1CCOCC1`, for which the inhibition is 17.6%.

On to `COc1ccc(OCC#CCNC(C)(C)C)cc1`, for which the inhibition is 33.4%.

On to `COc1ccc(CC(C)N2CCN(Cc3ccccc3)CC2)c(OC)c1` (stereo not drawn), for which the inhibition was 27.8%.

Turning to `CC1(C)COC(/C=C/c2ccc([N+](=O)[O-])cc2)=N1`, the inhibition is 74.7% (active).

Consider `C/C(=N\N(C)C)C1=C(O)c2ccccc2C1=O`, for which the inhibition was 29.9%.

`CC(C)(C)c1cc(C(=O)O)n[nH]1`: the inhibition was -1.95%.

With `O=S(=O)(/N=C/c1c(O)ccc2ccccc12)c1cccs1`, the inhibition was 29.8%.

For `CCN(CC)S(=O)(=O)c1cccc(C(=O)Oc2cccc(NC(=O)c3cccs3)c2)c1`, the inhibition is 36%.

With `CCOC(=O)C1=Nc2ccccc2C1=[N+]=[N-]`, the inhibition is 37.8%.

As to `O=C(N/N=C/c1cccc(F)c1)c1c(O)c2ccccc2[nH]c1=O`, the inhibition is 31.5%.

For the compound `Cc1cccc(N=C2NC(=O)/C(=C\c3cccs3)S2)c1`, the inhibition is 44%.
